High-throughput results (PubChem)
HPGD block = qHTS Assay for Inhibitors of HPGD (15-Hydroxyprostaglandin Dehydrogenase) | Potency, µM, inactives show at the top dose activity change, negative = inhibition, actives largely listed as inhibitors | AID 894, 2007 | purified HPGD, NADH fluorescence kinetic, PGE2 substrate | hit rate 4.3% among 150,000 | 15-hydroxyprostaglandin dehydrogenase [NAD(+)] (Homo sapiens), P15428; active = well fitted inhibition curve with a large enough effect, not every such curve was filed as active; inconclusive = small, poorly fitted or top-dose-only effect, or another doubt; inactive = no such curve, though single readings can be large or run the other way; note: potency is the fitted concentration of half-maximal effect
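20 nM HPGD preincubated 15 min at room temperature with compound in 50 mM Tris-HCl pH 8, 0.01% Tween 20. Started with 1 mM NAD+ and 30 uM prostaglandin E2; NADH fluorescence (360/450 nm) read 5 times over 30-s intervals, last minus first.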
PNC assembly inh = High Content Assay for Compounds that inhibit the Assembly of the Perinucleolar Compartment; activity change (PNC), negative = inhibition, % at 10 µM; hit rate 3.1% among 140,000; PC3M PTB-GFP, PNC prevalence imaging, 16 h; stronger effect = lower value;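 active = readout at or below -70, meaning at least 70% loss of cells showing the perinucleolar compartment, a nuclear body marking cancer cells; inconclusive = readout between -30 and a set limit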;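 note: plate controls were DMSO wells for no effect and camptothecin positive control wells for full effect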
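Read-out is percentage of cells bearing a perinucleolar compartment, from automated 20x imaging of fixed, Hoechst-stained PC3M PTB-GFP cells. Cells were seeded 4 h, then exposed 16 h to compound (23 nl of library stock) in duplicate plates.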
NPSR antag = qHTS Assay for Antagonists of the Neuropeptide S Receptor: cAMP Signal Transduction. hit rate 1% among 220,000. CHO-NPSR cells, cAMP TR-FRET, antagonist mode. AID 1461, 2008. Potency, µM (doses to about 38.3 µM), for inactives: at the top dose activity change, negative = inhibition, usual class: inhibitors; note: potency is the fitted concentration of half-maximal effect; nearly all actives have a fitted effect of over 50% in size
IMPase Li inh = qHTS Assay for Identifying the Cell-Membrane Permeable IMPase Inhibitors: Potentiation with Lithium | CHO-M1 cells, IP1 TR-FRET (IP-One), carbachol + lithium | Potency, µM (titrated, usually from 59.4 µM), inactives show top-dose activity, negative = IMPase inhibition, most hits filed as inhibitors | hit rate 0.35% among 210,000 | AID 1457, 2008;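 note: IP1 builds up when IMPase is blocked and the TR-FRET signal falls; potency is the fitted concentration of half-maximal effect; plate controls were basal vehicle for no effect and high inhibitor control for full effect; nearly all actives have a fitted effect of over 50% in size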
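CHO-M1, 2000 cells/well, 16–30 h culture; cpd + low Li+, 30 min 37C; lysis with d2-IP1/Eu-anti-IP1 Ab, 10 min RT; TR-FRET 665/620 ratio and 620 channel; AC50 via Hill.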
IMPase inh = qHTS Assay for Identifying the Cell-Membrane Permeable IMPase Inhibitors. inhibition (IP1 accumulation), % at 46.1 µM. CHO-M1 cells, IP1 accumulation, HTRF TR-FRET ratio. Inositol monophosphatase 1 (Rattus norvegicus), P97697. 120,000 tested, under 10 active. AID 901, 2007; active = well fitted curve in the direction sought with a large enough effect in the signal ratio, not every such curve was filed as active; inconclusive = small, poorly fitted or top-dose-only effect, or a change in a side signal; inactive = no such curve, though single readings can be large or run the other way; the % refers to the signal ratio;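 note: cells stimulated with carbachol in lithium chloride buffer; plate controls were DMSO basal wells for no effect and reference inhibitor wells for full effect; higher means more IMPase inhibition seen as more IP1 and lower FRET ratio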
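Seeded CHO-M1 cells were dosed with compound at up to 46 uM, stimulated with carbachol for 30 min, then lysed in IP-One detection reagents. Higher IP1 lowers the TR-FRET signal.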
ALDH1A1 block = qHTS Assay for Inhibitors of Aldehyde Dehydrogenase 1 (ALDH1A1); AID 1030, 2008; Potency, µM (titrated, usually from 75.3 µM), for the others: at the highest dose activity, negative = inhibition, actives largely listed as inhibitors; hit rate 7.3% among 220,000; Aldehyde dehydrogenase 1A1 (Homo sapiens), P00352; Purified ALDH1A1, NADH fluorescence, propionaldehyde substrate; active = well fitted inhibition curve with a large enough effect, not every such curve was filed as active; inconclusive = small, poorly fitted or top-dose-only effect, or another doubt; inactive = no such curve, though single readings can be large or run the other way;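 note: potency is the fitted concentration of half-maximal effect; plate controls were no enzyme wells and a reference inhibitor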
Target sequence (P00352 whole entry, looked up): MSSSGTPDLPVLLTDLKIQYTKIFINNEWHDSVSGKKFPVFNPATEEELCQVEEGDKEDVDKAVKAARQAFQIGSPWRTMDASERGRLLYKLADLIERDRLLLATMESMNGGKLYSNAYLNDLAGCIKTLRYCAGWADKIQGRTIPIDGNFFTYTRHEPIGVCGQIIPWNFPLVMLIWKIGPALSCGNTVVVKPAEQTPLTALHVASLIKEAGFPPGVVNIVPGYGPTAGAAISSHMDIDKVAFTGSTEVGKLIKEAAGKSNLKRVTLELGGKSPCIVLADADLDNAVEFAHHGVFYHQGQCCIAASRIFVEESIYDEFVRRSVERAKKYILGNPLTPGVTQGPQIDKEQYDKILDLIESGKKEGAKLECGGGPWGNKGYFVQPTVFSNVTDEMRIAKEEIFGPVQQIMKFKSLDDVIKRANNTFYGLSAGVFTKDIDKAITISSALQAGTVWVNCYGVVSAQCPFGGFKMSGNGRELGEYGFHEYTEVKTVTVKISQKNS
Active calls of the source: *; ? = inconclusive; . = not tested or not shown; [ ] = dose if it differs, or a comment. Most compounds without a hit are left out; they make up all but 11% or so of the library. Unless noted, calls come from the whole dose curve; as a rule, active = well fitted curve in the direction sought with a large enough effect; inconclusive = small, poorly fitted or top-dose-only effect, or another doubt; inactive = no such curve, though single readings can be large; an effect the other way counts as inactive or inconclusive. Unless noted, % is set by controls: 0 for no effect and ±100 for the full control effect.

SMILES | HPGD block | PNC assembly inh | NPSR antag | IMPase Li inh | IMPase inh | ALDH1A1 block
Cc1cccc(NC(=O)Cc2noc3ccccc23)c1C | -11% | ? | 6% | -7% | . | 2%
O=C(Nc1ccccc1)c1cccc(-c2nnc(-c3ccccc3)o2)c1 | ? | 6 | 0%[46.1 µM] | ? | -4 | ?
Cc1ccc(S(=O)(=O)N2CCOCC2)cc1NC(=O)CSc1n[nH]c(N)n1 | . | . | 5% | -1% | . | 0%
CC(/C=C/c1ccco1)=N\NC(=O)c1cccnc1 | -28% | -24 | -16%[46.1 µM] | 1%[38.3 µM] | -2 | 7.9µM*
O=C(NC1CC1)c1nc2c(nnn2Cc2ccccc2Cl)c(=O)[nH]1 | 16µM* | ? | ? | 4% | -1 | -1%
COc1cc(C(C)=O)ccc1Oc1ncnc2c1cnn2-c1cccc(Cl)c1 | -25% | 9 | -41% | 2% | . | 10%
O=S(=O)(c1ccc(Cl)nc1)N1CCN(c2ncccn2)CC1 | . | . | -7% | . | . | .
Cc1cc(NC(=O)c2ccc(S(=O)(=O)N(C)C)cc2)n(-c2ccccn2)n1 | -13% | ? | -14%[46.1 µM] | -12%[38.3 µM] | 2 | 3%
O=C(COC(=O)c1ccc(Cl)c([N+](=O)[O-])c1)Nc1ccccc1OC(F)F | -9% | -1 | 2% | -1% | . | 10%
O=C(COC(=O)C1CCN(S(=O)(=O)c2cccc3cccnc23)CC1)c1ccc([N+](=O)[O-])cc1 | -6% | -26 | -19%[46.1 µM] | -4% | 10 | 6.3µM*
NC(=O)c1cnn(Cc2ccc(Cl)cc2)c1N | -1% | 14 | 2%[46.1 µM] | 4%[38.3 µM] | 0 | 6%
COC(=O)c1cc(OC)c(OC)cc1NC(=O)CCCCCN1C(=O)CCC1=O | -18% | 1 | -3%[46.1 µM] | 0%[38.3 µM] | -2 | -12%
COC(=O)c1ccccc1NC(=O)CSc1n[nH]c(CC(C)C)n1 | -19% | 19 | -10%[46.1 µM] | -7%[38.3 µM] | 5 | 16%
O=C(/C=C/c1ccco1)Nc1cccnc1 | . | . | -9% | -1% | . | 28µM*
O=C(CCCSc1nc(-c2ccco2)cc(C(F)(F)F)n1)NCC1CCCO1 (configuration not stated) | 7.9µM* | 21 | 4%[46.1 µM] | 7% | 4 | ?
O=C(Nc1ccncc1)c1ccc2ccccc2c1 | . | . | -16% | -5% | . | 5%
O=C1c2ccccc2C(O)N1Cc1ccc2c(c1)OCO2 (configuration not stated) | 16µM* | 23 | -13%[46.1 µM] | -4%[38.3 µM] | 6 | 4%
CCN(Cc1ccccc1)C(=O)CSc1nncn1C | . | . | 10% | -2% | . | 32µM*
COCC1CCN(Cc2nc(-c3cccs3)no2)C1 (configuration not stated) | . | . | -1% | -2% | . | 28µM*
c1coc(-c2nc(-c3ccco3)c(-c3ccco3)nc2-c2ccco2)c1 | ? | -23 | -30%[46.1 µM] | -7%[38.3 µM] | 4 | ?
O=C(CNc1ccccc1)N/N=C/c1ccc([N+](=O)[O-])cc1 | -2% | 68 | -2% | 2% | 2 | 3.5µM*
CCOc1ccc(C(=O)NCC(C)C)cc1 | 18µM* | 7 | ? | -4%[38.3 µM] | -13 | 11%
c1ccc2c(c1)nnn2Cc1nnc2sc(-c3ccncc3)nn12 | 18µM* | -14 | 6%[46.1 µM] | -16%[38.3 µM] | -3 | ?
O=Nc1ccc(NO)cc1 | -25% | . | . | 32% | . | 10µM*
CCn1c(SC)nnc1-c1c[nH]c2ccccc12 | -13% | ? | -2%[46.1 µM] | 8%[38.3 µM] | 2 | -3%
CCn1c2ccccc2c2cc(NC(=O)C(C)Oc3ccc(OC)cc3)ccc21 (configuration not stated) | ? | 59 | ? | 4%[38.3 µM] | -6 | ?
